Data from PubChem BioAssay (NCATS).
Records with an inconclusive call do not appear. Entries that show only a call come without a potency. Activity calls are given as the source filed them. Calls come from the whole dose curve; as a rule, active = well fitted inhibition curve with a large enough effect; inconclusive = small, poorly fitted or top-dose-only effect; inactive = no such curve, though single readings can be large or run the other way.

What was measured:
[1] = test system: Zika virus NS2B-NS3 protease (unlinked complex); experiment: Primary screen GU Rhodamine qHTS for Zika virus inhibitors: Unlinked NS2B-NS3 protease assay (AID 1347159); note: nearly all actives have a fitted effect of over 60% in size
Outline: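 Percent inhibition came from the 15-min rise in Rhodamine110 fluorescence (1.5 microM substrate, ~15% conversion), normalized to no-inhibitor and no-enzyme wells and Hill-fitted. Unlinked protease, 25 nM, pH 8.0 Tris buffer; compounds up to 114 microM, 15-min preincubation.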

[2] = test system: Zika virus NS2B-NS3 protease (linked construct); experiment: Primary screen NINDS Rhodamine qHTS for Zika virus inhibitors (AID 1347160); note: nearly all actives have a fitted effect of over 55% in size
Outline: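 Rhodamine110-peptide cleavage (1.5 µM substrate) by 25 nM linked NS2B-NS3 enzyme at pH 8.0 (Tris, Tween 20), after 15 min RT preincubation with compounds; 15-min fluorescence change normalized to controls and Hill-fitted.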
Potency is the fitted concentration of half-maximal effect.

SMILES | Potency [1] | Potency [2]
COc1ccc(/C=C/C(=O)O[C@@H]2[C@@H](OC(C)=O)[C@@H](OC(C)=O)[C@H](O[C@H]3[C@@H]4C=CO[C@@H](O[C@@H]5O[C@H](CO)[C@@H](O)[C@H](O)[C@H]5O)[C@@H]4[C@@]4(CO)O[C@@H]34)O[C@H]2C)cc1O | inactive | inactive
C=C1[C@H]2[C@H](O[C@@H]3O[C@H](COC(=O)/C=C/c4cc(OC)c(O)c(OC)c4)[C@@H](O)[C@H](O)[C@H]3O)OC=C(C(=O)O)[C@H]2C[C@@H]1O | inactive | inactive
COc1cc(NC(=O)c2ccccn2)ccc1Cl | inactive | inactive
CC(=O)OCC(=O)O[C@@H]1[C@H]2[C@@H](OC(=O)c3ccccc3)[C@@H](C)C[C@]2(O)[C@H](OC(C)=O)C2(C)[C@H]3CC(C)(C)C(=O)[C@@H]3CC1(OC(C)=O)[C@@H]2OC(C)=O (some centres not stated) | inactive | inactive
C=CCc1ccc(O[C@@H]2O[C@H](CO[C@@H]3O[C@H](CO)[C@@H](O)[C@H](O)[C@H]3O)[C@@H](O)[C@H](O)[C@H]2O)c(O)c1 | inactive | inactive
CC(C)C1=CC2=CCC3[C@](C)(CCC[C@@]3(C)C(=O)O)C2CC1O (some centres not stated) | inactive | inactive
C=C1CCC[C@]2(C)C[C@]3(O)OC(=O)C(C)=C3C[C@@H]12 | inactive | inactive
C(#Cc1cccc(CN2CCOCC2)c1)CCN1CCCCC1 | inactive | inactive
CC1OC(OC2C(C)OC(OC3C(OC(=O)/C=C/c4ccc(O)cc4)C(CO)OC(OC4(COC(=O)/C=C/c5ccc(O)cc5)OC(CO)C(O)C4O)C3OC3OCC(O)(CO)C3O)C(O)C2O)C(O)C(O)C1O (configuration not stated) | inactive | inactive
O=C(Nc1cccnn1)N1CCC(=Cc2cccc(Oc3ccc(C(F)(F)F)cn3)c2)CC1 | inactive | inactive
O=C(O[C@H]1[C@@H]2C=CO[C@@H](O[C@@H]3O[C@H](CO)[C@@H](O)[C@H](O)[C@H]3O)[C@@H]2[C@@]2(CO)O[C@@H]12)c1ccc(O)cc1 | inactive | inactive
CC(O)(CC(=O)O)CC(=O)O[C@@H]1[C@@H](O)[C@H](OCCc2ccccc2)O[C@H](CO)[C@H]1O (some centres not stated) | inactive | inactive
C[C@]1(OC(=O)/C=C/c2ccccc2)C[C@H](O)[C@]2(O)C=CO[C@@H](O[C@@H]3O[C@H](CO)[C@@H](O)[C@H](O)[C@H]3O)C12 (some centres not stated) | inactive | inactive
CC1(CO)CC[C@]2(C(=O)O[C@@H]3O[C@H](CO)[C@@H](O)[C@H](O)[C@H]3O)CC[C@]3(C)C(=CCC4[C@@]5(C)C[C@H](O)[C@H](O[C@@H]6OC[C@@H](O)[C@H](O)[C@H]6O)[C@@](C)(CO)C5CC[C@]43C)C2C1 (some centres not stated) | inactive | inactive
NC(=O)c1cccc(-c2cc(O)cc(OC(=O)NC3CCCCC3)c2)c1 | inactive | inactive
COc1c2c(c(C)c3c1C(=O)OC3)O[C@@]1(C)C[C@@H](O)[C@]34O[C@](OC)(CC[C@]3(C)[C@H]1C2)OC4(C)C | inactive | inactive
CC1=CC(=O)C2C(C)(C)CC(O)CC2(C)C1CO (configuration not stated) | inactive | inactive
CCCC1=CC2=C(CO1)C(=O)C(C)(OC(=O)c1c(C)cc(OC)cc1O)C(O)C2 (configuration not stated) | inactive | inactive
OC[C@H]1O[C@@H](Oc2cc(O)cc(/C=C/c3ccc(O)cc3)c2)[C@H](O)[C@@H](O)[C@@H]1O | inactive | inactive
C=C1CC23CC1(O)CCC2C1=CC2OC(=O)C(C)(C2O)C1C3C(=O)O (configuration not stated) | inactive | inactive
C[C@@H]1CC[C@]2(C)C3(C)CC[C@@]2(OC3=O)[C@@]12C[C@H](c1ccoc1)OC2=O | inactive | inactive
CC1CCC2(NC1)OC1C(=O)C3C4CCC5CC(O[C@@H]6O[C@H](CO)[C@@H](O)[C@H](O)[C@H]6O[C@@H]6O[C@@H](C)[C@H](O)[C@@H](O)[C@H]6O)CCC5(C)C4CCC3(C)C1C2C (some centres not stated) | inactive | inactive
CC(C#N)C(C)O[C@@H]1O[C@H](CO)[C@@H](O)[C@H](O)[C@H]1O (some centres not stated) | inactive | inactive
CO/N=C(/C(=O)N[C@@H]1C(=O)N2C(C(=O)O)=C(CSC(=O)c3ccco3)CS[C@H]12)c1csc(N)n1 | 35.5 µM (active) | 25.1 µM (active)
Cn1c(=O)c2nc(/C=C/c3cccc(Cl)c3)n(C)c2n(C)c1=O | inactive | inactive
CC(/C=C/C1(O)C(C)CC(O)CC1(C)C)OC1OC(CO)C(O)C(O)C1O (configuration not stated) | inactive | inactive
